TDP1 inh: qHTS Assay for Inhibitors of Tyrosyl-DNA Phosphodiesterase (TDP1); Tyrosyl-DNA phosphodiesterase 1 (Homo sapiens), Q9NUW8; recombinant TDP1, AlphaScreen DNA substrate cleavage; Potency, µM (titrated, usually from 130 µM), without a hit: at the top dose activity change, negative = inhibition, most hits filed as inhibitors; 350,000 compounds, 0.28% hits; AID 485290, 2010; further: nearly all actives have a fitted effect of over 40% in size
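Recombinant human Tdp1 (E. coli-expressed, 1 nM final) preincubated with compounds 15 min at room temperature, then 5'-biotin/3'-phosphotyrosine-FITC DNA substrate (15 nM final) added for 5 min. AlphaScreen beads (10 ug/ml final) added 10 min; cleavage lowers signal.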
VP16 counter: VP16 counterscreen qHTS for inhibitors of ROR gamma transcriptional activity | Potency, µM (titrated, usually from 53.6 µM), inactives show at the top dose activity, negative = inhibition, usual class: inhibitors | 310,000 compounds, 3.5% hits | Drosophila S2 Gal4-VP16 UAS-luciferase, luminescence, 20 h | AID 2546, 2010;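 further: Gal4-VP16 expression switched on by copper sulfate through the metallothionein promoter; nearly all actives have a fitted effect of over 50% in size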
RORgamma inh: qHTS for inhibitors of ROR gamma transcriptional activity | Nuclear receptor ROR-gamma (Mus musculus), P51450 | Drosophila S2 Gal4-RORgamma UAS-luciferase reporter, 20 h | Potency, µM (titrated, usually from 53.6 µM), for inactives: top-dose activity change, negative = inhibition, most hits filed as inhibitors | 310,000 compounds, 5.4% hits | AID 2551, 2010; further: nearly all actives have a fitted effect of over 60% in size
Target sequence (P51450 whole entry, looked up, the tested form may be a part): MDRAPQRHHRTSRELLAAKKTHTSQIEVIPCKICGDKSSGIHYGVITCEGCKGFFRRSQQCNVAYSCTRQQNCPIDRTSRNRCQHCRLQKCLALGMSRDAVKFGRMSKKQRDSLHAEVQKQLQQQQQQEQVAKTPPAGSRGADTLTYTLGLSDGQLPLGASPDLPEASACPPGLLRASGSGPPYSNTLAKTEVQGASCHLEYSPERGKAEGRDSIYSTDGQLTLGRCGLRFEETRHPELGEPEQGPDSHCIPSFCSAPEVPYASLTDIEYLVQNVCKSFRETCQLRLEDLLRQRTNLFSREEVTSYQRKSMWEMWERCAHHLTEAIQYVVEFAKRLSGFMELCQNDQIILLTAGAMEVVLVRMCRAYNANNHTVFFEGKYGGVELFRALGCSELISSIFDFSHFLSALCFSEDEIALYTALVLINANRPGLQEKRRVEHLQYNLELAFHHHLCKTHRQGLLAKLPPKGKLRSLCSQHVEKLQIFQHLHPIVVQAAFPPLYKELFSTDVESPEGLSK
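Luciferase reporter read in Schneider cells carrying Gal4-RORγ (mouse) and UAS-Photinus luciferase; cells given compound 1 h before 700 uM copper sulfate induction, then incubated 20 h at ambient temperature.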
TDP1 cell CPT: qHTS for Inhibitors of human tyrosyl-DNA phosphodiesterase 1 (TDP1): qHTS in cells in presence of CPT. AID 686979, 2013. Potency, µM (top dose mostly 46.2 µM), without a hit: top-dose activity change, negative = growth inhibition, actives largely listed as inhibitors. 420,000 compounds, 12% hits. chicken DT40 Tdp1-/-;hTDP1 cells + 20 nM CPT, ATP luminescence, 48 h; further: nearly all actives have a fitted effect of over 55% in size
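Cell growth measured by CellTiter-Glo luminescence after a minimum 48 h, 37 C compound exposure with 20 nM CPT in Tdp1-knockout DT40 cells stably expressing hTDP1, seeded 400/well; qHTS titration format.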
DT40 TDP1 no CPT: qHTS for Inhibitors of human tyrosyl-DNA phosphodiesterase 1 (TDP1): qHTS in cells in absence of CPT; 420,000 compounds, 15% hits; DT40 Tdp1-/- hTDP1 cells, no CPT, ATP luminescence, 48 h; Potency, µM (highest dose often 46.2 µM), inactives show at the top dose activity change, negative = growth inhibition, most hits filed as inhibitors; further: nearly all actives have a fitted effect of over 55% in size
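Stably hTDP1-transfected Tdp1-null chicken DT40 cells were treated with library compounds minus camptothecin and grown for at least 48 hr at 37 °C, after which cellular ATP was quantified by luminescence.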
Starred values were filed as active, the others as inactive; [ ] = remark or other dose. Rows were chosen to be rich in hits. Some 19% of all compounds tested hit in one or more screens of this group. The call rests on the fitted dose curve; in most records, active means well fitted curve in the direction sought with a large enough effect; inconclusive means small, poorly fitted or top-dose-only effect, or another doubt; inactive means no such curve, though single readings can be large; an effect the other way counts as inactive or inconclusive. On the % scale 0 is the no-effect control and ±100 the full control effect; potency means the concentration at half of the fitted maximal effect.

COc1ccccc1CNC(=O)c1ccccc1OCc1ccc(F)cc1 was read as TDP1 inh -4.6%, VP16 counter -2.2%, RORgamma inh 28.9%, TDP1 cell CPT inconclusive and DT40 TDP1 no CPT inconclusive.
For CCCN1CNC(=S)N(c2cccc(C)c2C)C1 the results were TDP1 inh 3.8%, VP16 counter inconclusive, RORgamma inh 10µM*, TDP1 cell CPT 6.7% and DT40 TDP1 no CPT 3.7%.
Screening O=c1c2ccccc2[nH]c(=S)n1CCCN1CCC(Cc2ccccc2)CC1 returned VP16 counter inconclusive, RORgamma inh 7.94µM*, TDP1 cell CPT inconclusive and DT40 TDP1 no CPT inconclusive.
`CC(=O)N1CCC(c2nc3ccccc3n2C(C)C(=O)NCc2ccccc2)CC1` (stereo not drawn) gave TDP1 cell CPT 5.4% and DT40 TDP1 no CPT 5.0%.
Screening Cc1nc(Nc2ccc(Cl)cc2Cl)sc1C(=O)Nc1ccccc1 returned TDP1 inh 3.0%, VP16 counter inconclusive, RORgamma inh inconclusive, TDP1 cell CPT 25.9µM* and DT40 TDP1 no CPT 18.4µM*.
Fc1cccc(F)c1CSc1nc2ccccc2[nH]1 was read as TDP1 inh 7.0%, VP16 counter inconclusive, RORgamma inh -16.2%, TDP1 cell CPT -4.3% and DT40 TDP1 no CPT -11.5%.
COc1ccc(NC(=O)c2ccc3c(c2)c(C)c(C)n3Cc2ccc(F)cc2)cc1 was read as TDP1 inh 7.9%, TDP1 cell CPT 5.17µM* and DT40 TDP1 no CPT 4.61µM*.
O=C(CSc1nc2ccccc2n1Cc1ccccc1Cl)NCc1ccccc1 was read as TDP1 inh 8.8%, TDP1 cell CPT 14.6µM* and DT40 TDP1 no CPT 23.1µM*.
COc1ccc(CNCCc2ccc([N+](=O)[O-])cc2)c(OC)c1OC was read as VP16 counter 1.3%, RORgamma inh -15.4%, TDP1 cell CPT 6.51µM* and DT40 TDP1 no CPT 20.6µM*.
For CC(OC(=O)C1CCCC1)C(=O)Nc1ncc(Cl)cc1Cl (stereo not drawn) the results were TDP1 inh 0.6%, TDP1 cell CPT -0.5% and DT40 TDP1 no CPT 13.4%.
Screening Cc1ccc(CN(C(=O)COc2ccccc2Cl)c2ccccn2)o1 returned TDP1 inh 2.6%, TDP1 cell CPT inconclusive and DT40 TDP1 no CPT inconclusive.
Screening CC(C)(C)OC(=O)N[C@@H](Cc1c[nH]c2ccccc12)C(=O)O returned TDP1 inh 11.5%, VP16 counter -1.9% and RORgamma inh -10.7%.
Screening Cc1ccc(N(Cc2cc3ccccc3[nH]c2=O)C(=O)c2cccs2)cc1C returned TDP1 inh 2.5%, VP16 counter -4.0%, RORgamma inh inconclusive, TDP1 cell CPT inconclusive and DT40 TDP1 no CPT 18.4µM*.
Screening CCCCCCC(=O)N1C/C=C\C(c2ccc(OC)cc2)N(Cc2ccc(F)cc2)C(=O)C1Cc1ccccc1 (stereo not drawn) returned TDP1 inh 9.1%, VP16 counter inconclusive and RORgamma inh -40.4%.
`CCOC(=O)C1CCN(C(=S)Nc2cccc(C)c2C)CC1` gave TDP1 inh 7.9%, VP16 counter -8.7%, RORgamma inh 11.2µM*, TDP1 cell CPT 13.6% and DT40 TDP1 no CPT -13.6%.
For Cc1cc(C)n(-c2ncnc3c2oc2ccccc23)n1 the results were TDP1 inh -8.4%, VP16 counter 4.0%, RORgamma inh 25.8%, TDP1 cell CPT inconclusive and DT40 TDP1 no CPT inconclusive.
For COCCCNC(=O)Cn1cnc(C(=O)Nc2ccc(C)c(C)c2)n1 the results were TDP1 inh 0.1%[56.1 µM], TDP1 cell CPT -11.8% and DT40 TDP1 no CPT -17.0%.
For COc1ccc(S(=O)(=O)NCc2ccc(C(=O)N3CCN(c4ccccn4)CC3)cc2)cc1 the results were TDP1 inh 5.2%, VP16 counter -2.8%, RORgamma inh 36.1%, TDP1 cell CPT 8.91µM* and DT40 TDP1 no CPT inconclusive.
For O=c1[nH]cnc2c1c(-c1ccccc1)cn2-c1ccc(Br)cc1 the results were TDP1 inh 2.6%, VP16 counter -23.3%, RORgamma inh -4.3%, TDP1 cell CPT inconclusive and DT40 TDP1 no CPT 16.4µM*.
O=S(=O)(Nc1cccc(-c2nc3cccnc3s2)c1)c1cccs1 was read as TDP1 inh -1.4%, VP16 counter 2.9%, RORgamma inh 27.0%, TDP1 cell CPT -18.1% and DT40 TDP1 no CPT inconclusive.
`C=C1C[C@@]23CCC4[C@@](C)(CCC[C@@]4(C)C(=O)OC)C2CC[C@]1(OC(C)=O)C3` (stereo partly drawn) gave TDP1 inh -1.9%, TDP1 cell CPT 18.4µM* and DT40 TDP1 no CPT inconclusive.
`CCC1=C2CC[C@H]3C(=O)N(c4ccccc4)C(=O)[C@H]3[C@H]2[C@@]2(C)C(=O)N(Cc3ccccc3)C(=O)N2C1=O` gave TDP1 inh 3.3%, VP16 counter -11.8% and RORgamma inh -3.2%.
COc1ccc(Nc2nc(N)c([N+](=O)[O-])c(N3CCCC3)n2)cc1 was read as VP16 counter 4.1%, RORgamma inh 15.1%, TDP1 cell CPT inconclusive and DT40 TDP1 no CPT inconclusive.
Screening COC(=O)C[C@@H]1CC[C@H](NC(=O)Cc2ccccn2)[C@@H](CO)O1 returned TDP1 cell CPT 1.0% and DT40 TDP1 no CPT 2.6%.
For CC(C)NC(=O)CN1CCN(C(c2ccnc3ccccc23)c2nnnn2-c2ccc3c(c2)OCCO3)CC1 (stereo not drawn) the results were TDP1 cell CPT -29.5% and DT40 TDP1 no CPT -21.8%.
Cc1ccc(CN(c2ccc(C(=O)NCc3cccnc3)cc2)S(C)(=O)=O)cc1 was read as TDP1 inh 2.3%, VP16 counter 4.2%, RORgamma inh 11.7%, TDP1 cell CPT inconclusive and DT40 TDP1 no CPT -28.8%.
Screening c1ccc(NC2=NCCN2CCCC2CCCC2)cc1 returned TDP1 inh -2.2%, TDP1 cell CPT inconclusive and DT40 TDP1 no CPT inconclusive.
Screening COc1ccccc1N1CCN(C(=O)c2ccccc2NC(=O)C2CCCCC2C(=O)O)CC1 (stereo not drawn) returned TDP1 inh -5.1%, VP16 counter -3.3%, RORgamma inh -3.6%, TDP1 cell CPT -27.3% and DT40 TDP1 no CPT -15.3%.

Source: PubChem BioAssay (National Center for Advancing Translational Sciences (NCATS))
